These results are taken from PubChem BioAssay (NCATS).

Results filed as inconclusive are left out. Activity calls are given as the source filed them. The call rests on the fitted dose curve; in most records, active means well fitted cell-killing curve with a large enough effect; inconclusive means small, poorly fitted or top-dose-only effect, or effect the other way; inactive means no such curve, though single readings can be large or run the other way.

Test [1] in a line: Quantitative High-Throughput drug screen in 47 multiple myeloma cell lines against the NCATS MIPE library collection: FR4_PLB cell viability assay (AID 1918924; further: nearly all actives have a fitted effect of over 35% in size). In a few lines: (§1)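 Relative luminescence from CellTiter-Glo served as the viability signal, referenced to DMSO-treated (100%) and cell-free medium (0%) controls. Treatment lasted 48 hours at 37C with 500 cells per well.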

A short description of test [2]: Quantitative High-Throughput drug screen in 47 multiple myeloma cell lines against the NCATS MIPE library collection: Delta47_JCRB cell viability assay (AID 1918925; further: nearly all actives have a fitted effect of over 45% in size). In a few lines:
as §1

Test [3] is described as follows: Quantitative High-Throughput drug screen in 47 multiple myeloma cell lines against the NCATS MIPE library collection: EJM_DSMZ cell viability assay (AID 1918926; further: nearly all actives have a fitted effect of over 30% in size). In a few lines: as §1
A short description of test [4]: Quantitative High-Throughput drug screen in 47 multiple myeloma cell lines against the NCATS MIPE library collection: AMO1_DSMZ cell viability assay (AID 1918927; further: nearly all actives have a fitted effect of over 30% in size). The method, boiled down: as §1
The nature of test [5]: Quantitative High-Throughput drug screen in 47 multiple myeloma cell lines against the NCATS MIPE library collection: ARP1_JJKsccF8 cell viability assay (AID 1918928; further: nearly all actives have a fitted effect of over 40% in size). In a few lines: (§2)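 Each line was plated at 500 cells/well and treated 48 h with library drugs. Viability came from CellTiter-Glo luminescence relative to DMSO and cell-free medium controls.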
The nature of test [6]: Quantitative High-Throughput drug screen in 47 multiple myeloma cell lines against the NCATS MIPE library collection: Karpas620_DSMZ cell viability assay (AID 1918959). Further: nearly all actives have a fitted effect of over 30% in size. The method, boiled down:
as §1

A short description of test [7]: Quantitative High-Throughput drug screen in 47 multiple myeloma cell lines against the NCATS MIPE library collection: Karpas417_ECACC cell viability assay (AID 1918961). The following applies: Karpas417 myeloma viability, CellTiter-Glo ATP luminescence, 48 h; viability (% of DMSO): at 45.8 µM (top of the series). The method, boiled down: as §1
A short description of test [8]: Quantitative High-Throughput drug screen in 47 multiple myeloma cell lines against the NCATS MIPE library collection: ARD_JJKsccE7 cell viability assay (AID 1918929). In a few lines: as §1
Test [9] is described as follows: Quantitative High-Throughput drug screen in 47 multiple myeloma cell lines against the NCATS MIPE library collection: KMM1_JCRB cell viability assay (AID 1918960). Further: nearly all actives have a fitted effect of over 30% in size. In a few lines:
as §2
Potency means the concentration at half of the fitted maximal effect.

For `O=C(Nc1ncc(SCCN2CCCC2)s1)[C@]1(c2ccc(S(=O)(=O)C3CC3)cc2)C[C@@H]1C1CCCCC1`, the Potency in test [1] is 18.7 µM (active); in test [2], 14.8 µM (active); in test [3], 18.7 µM (active); in test [4], 8.33 µM (active); in test [5], 26.4 µM (active); in test [6] it was 8.33 µM (active). Moreover, the Potency in test [7] was 10.5 µM (active).

Take `COc1cc(F)c(C(C)C)cc1-c1ccc(C(F)(F)F)cc1CN1C(=O)O[C@H](c2cc(C(F)(F)F)cc(C(F)(F)F)c2)[C@@H]1C`: the Potency result in [1], in test [2], in [3], in test [4], in [8] and in [6] was “inactive” throughout. Also, the Potency result in [9] was “inactive”.

Regarding `CN[C@H]1[C@@H](O[C@@H]2[C@H](O[C@@H]3[C@@H](O)[C@@H](O)[C@@H](N=C(N)N)[C@@H](O)[C@@H]3N=C(N)N)O[C@H](C)[C@@]2(O)C=O)O[C@@H](CO)[C@@H](O)[C@H]1O`, the Potency entry in test [1], in test [2], in [3], in test [5] and in test [9] was “inactive” each time.

`N#CC(c1ccc(Cl)cc1)c1c(Cl)cc(-n2ncc(=O)[nH]c2=O)cc1Cl` (stereo not given): in [1], the Potency entry was “inactive”. Also, the Potency in [2] is 23.5 µM (active); in [3], 16.6 µM (active); in [4], 5.26 µM (active); in test [8] it was 18.7 µM (active); in test [6], 10.5 µM (active); in test [9], 5.9 µM (active).

Take `CC(C)CN(C[C@@H](O)[C@H](Cc1ccccc1)NC(=O)O[C@H]1CO[C@H]2OCC[C@H]21)S(=O)(=O)c1ccc(N)cc1`: the Potency entry in [1], in test [4], in test [8], in [6] and in test [9] was “inactive” each time. The Potency is 1.48 µM (active) in test [2] and 5.9 µM (active) in [3].

On to `CCC(C)SSc1ncc[nH]1` (stereo not given), for which the Potency in test [1] was 16.6 µM (active); in test [2] it was 10.5 µM (active); in test [3] it was 13.2 µM (active); in test [4] it was 9.35 µM (active); in [5], 9.35 µM (active); in test [6], 4.69 µM (active). The Potency is 3.32 µM (active) in test [9] and 2.35 µM (active) in [7].

On to `CC[C@H](NC(=O)[C@H](C)NC)C(=O)N1C[C@@H](O)C[C@H]1Cc1c(-c2[nH]c3cc(F)ccc3c2C[C@H]2C[C@H](O)CN2C(=O)[C@H](CC)NC(=O)[C@H](C)NC)[nH]c2cc(F)ccc12`, for which the Potency entry in test [1] was “inactive”. Moreover, the Potency in test [2] is 16.6 µM (active); in [4], 4.69 µM (active); in test [8], 9.35 µM (active); in test [9] it was 14.8 µM (active).

As to `Cc1ccc(S(=O)(=O)Nc2nc3ccccc3nc2Nc2ccc3nsnc3c2)cc1`, the Potency in [1] is 6.45 µM (active); in test [2] it was 0.575 µM (active); in [4], 0.512 µM (active); in [5], 7.24 µM (active); in test [8], 0.724 µM (active); in [9] it was 0.911 µM (active).

As to `CN1CCN(c2ncc(-c3cc(Cl)cc(Cl)c3Cl)c(N)n2)CC1`, the Potency result in [1], in test [5] and in [8] was “inactive” in each case. Further, the Potency in test [2] was 23.5 µM (active).

Regarding `NCC1CCC(C(=O)O)CC1` (stereo not given), the Potency result in test [1], in test [3], in test [4], in test [5], in test [8] and in test [6] was “inactive” throughout. Also, the Potency result in test [9] is “inactive”.

In the case of `CNC1CCC(N(Cc2cccc(-c3ccncc3)c2)C(=O)c2sc3ccccc3c2Cl)CC1` (stereo not given), the Potency in test [1] is 20.9 µM (active); in test [2], 7.43 µM (active); in [4], 18.7 µM (active); in [6] it was 16.6 µM (active); in [9], 18.7 µM (active).

As to `CC(C)N(CCCNC(=O)Nc1ccc(C(C)(C)C)cc1)C[C@H]1O[C@@H](n2cc(Br)c3c(N)ncnc32)[C@H](O)[C@H]1O`, the results for the Potency in test [1], in test [2] and in test [5] were 23.5 µM (active), 16.6 µM (active) and 20.9 µM (active), respectively. Besides, the Potency result in [4] and in test [9] was “inactive” in each case.

Turning to `CCNC(=O)CCCC=CC[C@@H]1[C@H](C=CC(O)CCc2ccccc2)[C@@H](O)C[C@@H]1O` (stereo not given in full), the Potency result in [1], in [2], in test [4], in test [9] and in test [7] was “inactive” each time. In addition, the Potency in [5] is 10.5 µM (active).

On to `Cn1cc(-c2ccc3nnc(Sc4ccc5ncccc5c4)n3n2)cn1`, for which the Potency entry in test [1] is “inactive”. In addition, the Potency in [2] was 0.469 µM (active); in test [6], 1.18 µM (active).

Turning to `O=C(Nc1cccc(Cl)c1)Nc1ncc(CCNc2ncnc3ccsc23)s1`, the Potency in test [1] was 6.62 µM (active); in test [2], 7.43 µM (active); in [4] it was 1.05 µM (active); in [8], 4.69 µM (active); in test [9], 5.9 µM (active).

Take `COC(=O)[C@H](c1ccccc1Cl)N1CCc2sccc2C1`: the Potency result in test [1], in [2] and in test [5] was “inactive” each time. Also, the Potency in [4] is 26.4 µM (active).

`CCCCC[C@H](O)C=C[C@H]1[C@H](O)CC(=O)[C@H]1CC=CCCCC(=O)O`: the Potency result in test [1], in [2], in [4], in test [5], in test [8] and in test [9] was “inactive” in each case.

Regarding `COc1ccc(-c2cc(=O)c3c(O)cc(O[C@@H]4O[C@H](CO[C@@H]5O[C@@H](C)[C@H](O)[C@@H](O)[C@@H]5O)[C@@H](O)[C@H](O)[C@@H]4O)cc3o2)cc1O`, the Potency entry in [1], in test [4], in [5], in test [8] and in test [9] was “inactive” in each case. The Potency in test [2] is 14.8 µM (active).

As to `CCOC(=O)[C@@H](N)CCC(=O)N[C@@H](CSCc1ccccc1)C(=O)N[C@@H](C(=O)OCC)c1ccccc1`, the Potency entry in [1] and in test [5] was “inactive” each time. Besides, the results for the Potency in test [2] and in [6] were 26.4 µM (active) and 14.8 µM (active), respectively.

On to `CN(C)CCN(Cc1ccc(Cl)cc1)c1ccccn1`, for which the Potency result in [1], in test [5], in test [8], in [6] and in [9] was “inactive” each time. Moreover, the Potency in test [2] was 9.35 µM (active).

As to `N#CC(=C1Nc2ccccc2S1)c1ccnc(OCc2ccc(CN3CCOCC3)cc2)n1`, the Potency in test [1] was 23.5 µM (active); in [2] it was 7.43 µM (active); in [4] it was 0.0332 µM (active); in test [5] it was 23.5 µM (active); in test [8] it was 0.105 µM (active); in test [6] it was 0.0264 µM (active). Further, the Potency in [9] was 0.0743 µM (active); in [7] it was 0.0059 µM (active).

In the case of `CC(O)=C(C#N)C(=O)Nc1ccc(C(F)(F)F)cc1`, the results for the Potency in test [1], in [2] and in [4] were 16.6 µM (active), 18.7 µM (active) and 6.62 µM (active), respectively. Also, in test [9], the Potency entry is “inactive”.
